Y pestis TopoI: Yersinia pestis topoisomerase I inhibitors, primary screen, biochemical, cleavage product accumulation, plate reader, single point | actives 0.064% (n = 360,000) | activity, % at 10 µM | AID 504884, 2011 | DNA topoisomerase I (Yersinia pestis CO92) | Y. pestis Topo-I cleavage product accumulation; in the data active means activity above about 50%, passing the limit was not always enough
GDH-TPI counter-1: GDH-TPI coupling enzyme inhibitors, primary screen, artefact control for M. tuberculosis FBA inhibitor project, biochemical, absorbance, full deck; GDH-TPI coupled enzyme counterscreen, NADH absorbance; inhibition, % at 4.8 µM; actives 1.2% (n = 360,000); AID 588335, 2011; in the data active means inhibition above about 30%;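 further: 0% = DMSO wells and 100% = wells lacking the enzyme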
Mtb hypoxia inh: PubChem AID 1159583. M. tuberculosis hypoxia-regulated fluorescent reporter, fluorescence. fluorescence inhibition, % (test concentration not listed). actives 0.1% (n = 300,000); in the data active means fluorescence inhibition mostly above about 23%, no sharp cut-off; inactive means mostly below about 17%
PrP UTR inh: inhibition of PrP 5' UTR reporter expression | cell-based PrP 5' UTR mRNA reporter, plate reader | inhibition, % (test concentration not listed) | actives 0.35% (n = 340,000); in the data active means inhibition above about 52%; further: 0 = median of the neutral control wells
PrPC TRFRET: inhibitors of human cell surface prion protein PrPC, primary screen, cell-based, TR-FRET; Major prion protein (Homo sapiens), P04156; TR-FRET read-out; inhibition, % at 13.8 µM; actives 0.43% (n = 370,000); in the data active means inhibition above about 24%; further: 0% = median of the test wells and 100% = reference compound wells
Mtb FBA inh: Mtb FBA enzyme inhibitors, primary screen, biochemical, fluorescence, strain H37Rv. inhibition, % at 1 µM. actives 2.3% (n = 360,000). Fructose-bisphosphate aldolase (Mycobacterium tuberculosis (strain ATCC 25618 / H37Rv)), …. purified M. tuberculosis FBA, fluorescence read-out. AID 588726, 2011;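 further: 0% = vehicle and 100% = reference inhibitor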
Target sequence (P9WQA3 whole entry, looked up): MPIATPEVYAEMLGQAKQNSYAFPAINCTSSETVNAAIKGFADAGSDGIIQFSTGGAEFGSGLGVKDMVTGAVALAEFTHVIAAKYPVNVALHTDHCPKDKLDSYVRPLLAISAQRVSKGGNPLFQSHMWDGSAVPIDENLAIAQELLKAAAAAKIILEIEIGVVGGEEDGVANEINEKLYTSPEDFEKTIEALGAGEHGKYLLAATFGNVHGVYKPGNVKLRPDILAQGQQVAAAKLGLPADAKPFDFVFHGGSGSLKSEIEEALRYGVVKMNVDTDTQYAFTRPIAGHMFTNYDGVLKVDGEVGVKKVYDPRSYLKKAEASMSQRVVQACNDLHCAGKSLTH
Mtb FBA confirm: M. tuberculosis aldolase blockers, biochemical, fluorescence, strain H37Rv, confirmation | actives 78% (n = 5,600) | inhibition, % at 1 µM | shares compounds with Mtb FBA inh | purified M. tuberculosis FBA, fluorescence read-out | AID 651616, 2012;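 further: 0% = vehicle wells and 100% = reference inhibitor wells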
GDH-TPI counter-2: GDH-TPI coupling enzyme inhibitors, artefact control for M. tuberculosis FBA inhibitor project, biochemical, fluorescence, high throughput; shares compounds with Mtb FBA inh; GDH-TPI coupled enzyme counterscreen; inhibition, % at 1 µM; actives 81% (n = 5,600); AID 652141, 2013; in the data active means inhibition above about 10%
Starred values were filed as active, the others as inactive; x = not tested or not shown; + = active, no number. Compounds with a hit are over-represented: about 3.8% of the library has one in this group of screens. Unless noted, no stated cut-off is given here; in the data, active means inhibition above about 27%; inactive means the rest.

SMILES | Y pestis TopoI | GDH-TPI counter-1 | Mtb hypoxia inh | PrP UTR inh | PrPC TRFRET | Mtb FBA inh | Mtb FBA confirm | GDH-TPI counter-2
CCS(=O)(=O)c1nc(S(=O)(=O)c2ccc(C)cc2)c(N2CCCCCC2)s1 | 32 | 17 | x | x | -3 | -2 | x | x
COc1ccc(NC(=O)C2Cc3c(-c4ccc5c(c4)OCO5)ccnc3O2)cc1OC (stereo unspecified) | 28 | 6 | x | x | 11 | 48* | 27* | 19*
CC(=O)Oc1c(-c2ccc(Br)o2)oc2ccccc2c1=O | 4 | 30 | x | -16 | 0 | 79* | 47* | 41*
Cc1cccc2c1-c1sc(C(=O)Nc3cccnc3)cc1CO2 | 6 | -1 | 11 | -30 | -13 | 101* | 1 | -4
CCOc1c2ccc(C(=O)N[C@H](C)C3CCCCC3)cc2nn1CC | 14 | 15 | x | -15 | -3 | 64* | 53* | 45*
C(=NNc1ncnc2sc3c(c12)CCC3)c1ccncc1 | x | x | -67 | x | x | x | x | x
CCCn1nc2cc(C(=O)NCCCCc3ccccc3)ccc2c1OCC | 35 | 9 | 20 | -28 | 1 | 53* | 132* | 104*
CNC(=O)CCc1[nH]c2ccccc2c1Sc1ccccc1 | -3 | 4 | 4 | -12 | 5 | 0 | x | x
CCCN(CCC)CCCNC(=S)Nc1ccc2nc(N3CCN(CC)CC3)cc(C)c2c1 | 8 | 28 | 10 | -25 | -6 | 7 | x | x
Cn1cccc2[nH]c(=O)nc1-2 | 0 | 9 | 13 | -22 | 0 | 37* | 78* | 54*
C=CCNC(=O)c1onc(CSc2ccccc2)c1C(=O)O | 5 | 3 | -9 | -23 | -3 | -2 | x | x
COc1cc(-c2noc(C)c2/C=C/c2ccc(C(=O)O)cc2)cc(OC)c1OC | -1 | 12 | x | -15 | 0 | 3 | x | x
CCN1C(=O)C2C(c3ccc(-c4ccc5c(c4)OCO5)c(OC)c3)N3CCCC[C@@]3(C(=O)OC)C2C1=O (stereo partly specified) | x | x | -8 | x | x | x | x | x
O=C(Nc1cccc2ccccc12)N1Cc2ccccc2-n2nncc2C1 | 6 | 7 | x | x | 3 | 30* | 133* | 91*
Nc1nonc1-n1nnc(C(=O)NN=Cc2ccco2)c1-c1ccccc1 | x | x | 8 | x | x | x | x | x
Cc1ccc2nc3c(cc(C(=O)NC4CCCCC4)c(=N)n3C3CCCCC3)c(=O)n2c1 | 11 | -4 | 2 | -30 | -17 | 71* | 121* | 85*
COc1ccc(-c2cc(C(=O)NCC3CCCO3)c3ccccc3n2)cc1 (stereo unspecified) | 4 | 9 | 11 | -22 | -1 | 46* | 178* | 173*
COc1ccc(-c2ccc(SCC(=O)NC3CCCCC3)nn2)cc1 | 7 | -14 | x | -51 | -9 | -3 | x | x
CCC(C)Sc1ccc(-c2nc3cnccn3c2NC2CCCCC2)cc1 (stereo unspecified) | 20 | 12 | x | -14 | 2 | 29* | 67* | 57*
Cc1oc2cc(O)ccc2c(=O)c1Oc1ccccc1 | -5 | 22 | x | -11 | 2 | 101* | 83* | 59*
O=S(=O)(Nc1cccc(-c2cn3cccnc3n2)c1)c1ccccc1 | 2 | 15 | 9 | -11 | -8 | 75* | 66* | 47*
COc1ccc(C=NNC(=O)c2cc(-c3ccccc3)nc3ccccc23)c(OC)c1 | x | x | 1 | x | x | x | x | x
Cc1ncc(C(=O)O)c(C(=O)O)c1N | 6 | 6 | 9 | -19 | -1 | 34* | 19 | 15*
O=c1oc(-c2cccs2)nc2ccccc12 | 4 | 17 | 15 | -3 | 3 | -9 | x | x
CC1(C)CCC[C@]2(C)[C@H]3CC(=O)O[C@]3(C)CC[C@@H]12 | 4 | -3 | 8 | -5 | 0 | 91* | 197* | 147*
SMILES | Y pestis TopoI | GDH-TPI counter-1 | Mtb hypoxia inh | PrP UTR inh | PrPC TRFRET | Mtb FBA inh | Mtb FBA confirm | GDH-TPI counter-2
COCC1OC(OC(C)C(O)c2cnc3nc(N)[nH]c(=O)c3n2)C(O)C(OC)C1O (stereo unspecified) | 9 | -4 | x | x | -4 | 103* | 92* | 66*
COC(=O)c1ccc(Oc2c(C(F)(F)F)oc3c(CN4CCN(C)CC4)c(O)ccc3c2=O)cc1 | -1 | 16 | 3 | -15 | 3 | -1 | x | x
COc1ccc2[nH]c(C(=O)NN=Cc3ccccc3OC)cc2c1 | x | x | 19 | x | x | x | x | x
CC(NC(=O)c1ccccc1O)c1ccccc1 (stereo unspecified) | -1 | 5 | 1 | -25 | 0 | 41* | 156* | 122*
CCCCC1CNC(=S)N1CCCc1cc(OC)c(OC)c(OC)c1 (stereo unspecified) | x | x | -6 | x | x | x | x | x
Cc1ccccc1N(CC(=O)NN=Cc1ccc(N(C)C)cc1)C(=O)c1ccccc1 | x | x | -8 | x | x | x | x | x
Cc1c(Cc2ccccc2)c(=O)oc2c(C)c(OCC(=O)NCC3CCC(C(=O)O)CC3)ccc12 (stereo unspecified) | -5 | 9 | x | -28 | 4 | 27 | x | x
COc1ccc(-c2c(C)oc3c(CN4CCOCC4)c(O)ccc3c2=O)cc1 | 2 | 10 | -1 | -14 | -1 | 104* | 60* | 51*
CSCC[C@H](NC(=O)COc1ccc(Cl)cc1)C(=O)N1CCC2(CC1)NCCc1[nH]cnc12 | -5 | 1 | -10 | -4 | 0 | 59* | 120* | 111*
CC(O)C1CN=C(N)N1CC1CCCCC1 (stereo unspecified) | x | x | 3 | x | x | x | x | x
CCOC(=O)c1c(C)[n+](-c2ccc(C)cc2)c(CC)c2cc(OC)c(OC)cc12 | 2 | 11 | -5 | x | -16 | 41* | 82* | 57*
O=C(O)c1c(-c2ccccc2)c2oc3ccccc3c2[nH]c1=O | 5 | 17 | 15 | -30 | -4 | 108* | 90* | 70*
COc1ccc(/C=C(\C#N)C(=O)OCC(=O)Nc2ccc(-c3nc4ccc(C)cc4s3)cc2)cc1 | 5 | -3 | 8 | -12 | 2 | 31* | 119* | 90*
O=C(NN=Cc1ccc[nH]1)c1cc(-c2ccc(Cl)cc2)nc2ccccc12 | x | x | 5 | x | x | x | x | x
O=C1c2ccccc2NC(c2cccnc2)N1c1ccccc1F (stereo unspecified) | 3 | 1 | x | -36 | 2 | 71* | 3 | -2
Cc1cccc(-n2c(N)c(C(=O)NCCN3CCOCC3)c3nc4ccccc4nc32)c1 | x | x | -17 | x | -10 | x | x | x
CC1C=C[C@](Cc2ccccc2)(C(=O)NCC2CC2)N1C(=O)c1ccccc1 (stereo partly specified) | x | x | 3 | x | x | x | x | x
Cc1ccc(CN2CCSc3ccc(C(=O)N4CCOCC4)cc32)cc1 | 31 | 19 | 0 | 1 | x | 17 | x | x
COc1ccc2c(c1)c(=O)oc1cc(OCC(=O)NCC3CCC(C(=O)O)CC3)ccc12 (stereo unspecified) | -1 | 11 | x | 10 | -2 | 15 | x | x
NC(=NOC(=O)Nc1ccccc1)c1ncc(C(F)(F)F)cc1Cl | x | x | 5 | x | x | x | x | x

Compound activity from PubChem BioAssay.
